In PubChem BioAssay:
Calls of active or inactive are those of the source.

Experiments:
[1] = test system: Plasmodium falciparum Sir2 (PF13_0152, Sir2A); assay: Plasmodium falciparum Sir2A binding compounds – biochemical, small-molecule microarray, 635 nm fluorescence, primary screen (AID 1098); conditions: fluorescence 635 nm, higher = more signal;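 also: score merges spot fluorescence intensity with its signal-to-noise ratio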
[2] = probe aDKK1 binding to arrayed compounds – biochemical, biotinylated probe, 635/667 nm fluorescence, primary screen (AID 1099); conditions: small-molecule microarray, higher = more signal;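 also: score merges 667nm spot fluorescence with signal to noise across triplicate slides; reference of the scale not given here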
[3] = probe aCHRDL2 binding to arrayed compounds – biochemical, biotinylated probe, 635/667 nm fluorescence, primary screen (AID 1100); conditions: small-molecule microarray, higher = more signal
[4] = change in splice reporter luminescence, either direction, cell-based, HEK293, spliceosome inhibition project, primary screen (AID 1101); conditions: HEK293 splicing luciferase reporter, 24 h, higher = more signal, called active from +8 up or from −8 down;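 also: HEK293 cells carrying a splicing-competent luciferase reporter gene; test concentration not given here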
[5] = target: Fibroblast growth factor 10 (Homo sapiens) (UniProt O15520); assay: compounds binding fibroblast growth factor 10 – biochemical, small-molecule microarray, 635 nm fluorescence, primary screen (AID 1102); conditions: FGF10 binding, fluorescence 635 nm, higher = more signal
Sequence of Fibroblast growth factor 10 (Homo sapiens) (O15520 whole entry, looked up): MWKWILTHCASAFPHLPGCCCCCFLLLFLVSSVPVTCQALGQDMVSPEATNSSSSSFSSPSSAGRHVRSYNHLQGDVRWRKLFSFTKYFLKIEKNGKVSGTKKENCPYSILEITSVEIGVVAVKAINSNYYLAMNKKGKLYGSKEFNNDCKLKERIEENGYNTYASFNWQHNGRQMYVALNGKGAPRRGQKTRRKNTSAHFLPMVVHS

[6] = test system: glycogen synthase kinase-3 (GSK3A per assay name; protocol says GSK3B); assay: compounds binding glycogen synthase kinase-3 – biochemical, small-molecule microarray, 635 nm fluorescence, GSK3A, primary screen (AID 1103); conditions: fluorescence 635 nm, higher = more signal; also: the record names both GSK3A and GSK3B
[7] = target: Epidermal growth factor receptor (Homo sapiens) (UniProt P00533); assay: compounds binding epidermal growth factor receptor – biochemical, small-molecule microarray, 635 nm fluorescence, primary screen (AID 1104); conditions: EGFR binding, higher = more signal;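 also: score merges 667 nm emission intensity with spot signal to noise over triplicate slides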
Sequence of Epidermal growth factor receptor (Homo sapiens) (P00533 whole entry, looked up): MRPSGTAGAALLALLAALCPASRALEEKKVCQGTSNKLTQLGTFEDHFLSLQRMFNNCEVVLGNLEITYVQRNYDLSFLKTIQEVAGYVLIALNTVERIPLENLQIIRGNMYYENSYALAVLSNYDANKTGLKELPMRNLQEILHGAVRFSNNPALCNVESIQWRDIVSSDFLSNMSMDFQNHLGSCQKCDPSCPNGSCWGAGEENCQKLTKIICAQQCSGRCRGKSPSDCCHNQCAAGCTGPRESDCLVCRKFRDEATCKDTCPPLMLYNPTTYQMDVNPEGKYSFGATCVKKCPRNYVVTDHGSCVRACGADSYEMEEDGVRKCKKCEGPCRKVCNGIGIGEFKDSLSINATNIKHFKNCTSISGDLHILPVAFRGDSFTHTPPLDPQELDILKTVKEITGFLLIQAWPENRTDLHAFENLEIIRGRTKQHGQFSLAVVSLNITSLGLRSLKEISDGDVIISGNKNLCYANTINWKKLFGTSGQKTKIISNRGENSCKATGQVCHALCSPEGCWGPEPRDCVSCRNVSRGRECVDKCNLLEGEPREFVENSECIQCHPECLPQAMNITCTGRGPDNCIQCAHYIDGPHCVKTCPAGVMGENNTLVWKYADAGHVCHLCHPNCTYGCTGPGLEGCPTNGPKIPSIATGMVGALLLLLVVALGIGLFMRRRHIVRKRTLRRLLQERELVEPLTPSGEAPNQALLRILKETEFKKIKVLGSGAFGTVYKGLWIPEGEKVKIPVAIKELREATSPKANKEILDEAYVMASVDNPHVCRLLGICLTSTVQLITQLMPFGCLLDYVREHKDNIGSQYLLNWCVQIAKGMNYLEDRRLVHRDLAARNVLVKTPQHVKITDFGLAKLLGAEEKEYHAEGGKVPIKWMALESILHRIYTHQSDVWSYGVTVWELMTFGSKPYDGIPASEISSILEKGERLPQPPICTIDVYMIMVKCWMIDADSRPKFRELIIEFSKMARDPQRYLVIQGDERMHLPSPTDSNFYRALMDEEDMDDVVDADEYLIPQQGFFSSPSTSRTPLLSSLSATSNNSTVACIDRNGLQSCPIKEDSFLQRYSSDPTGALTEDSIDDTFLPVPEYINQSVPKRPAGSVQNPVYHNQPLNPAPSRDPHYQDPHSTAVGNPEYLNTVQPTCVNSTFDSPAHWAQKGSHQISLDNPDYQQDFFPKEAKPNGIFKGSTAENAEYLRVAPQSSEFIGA

[8] = target: Follistatin-related protein 3 (Homo sapiens) (UniProt O95633); assay: compounds binding follistatin-related protein 3 – biochemical, small-molecule microarray, 635 nm fluorescence, primary screen (AID 1105); conditions: FSTL3 binding, higher = more signal;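 also: score merges emission near 667 nm and signal to noise per printed spot across three slides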
Sequence of Follistatin-related protein 3 (Homo sapiens) (O95633 whole entry, looked up): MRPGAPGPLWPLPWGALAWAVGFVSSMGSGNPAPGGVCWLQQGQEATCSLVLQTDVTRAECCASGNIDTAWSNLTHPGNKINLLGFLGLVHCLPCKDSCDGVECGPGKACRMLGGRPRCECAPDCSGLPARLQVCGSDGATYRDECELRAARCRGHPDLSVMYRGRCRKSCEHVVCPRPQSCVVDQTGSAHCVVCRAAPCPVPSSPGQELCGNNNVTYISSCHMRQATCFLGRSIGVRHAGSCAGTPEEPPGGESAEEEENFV

[9] = target: Dickkopf-related protein 1 (Homo sapiens) (UniProt O94907); assay: small molecules binding DKK1 protein – biochemical, small-molecule microarray, 635 nm fluorescence scan, primary screen (AID 1106); conditions: higher = more signal;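 also: score merges emission near 667 nm with signal to noise over three replicate slides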
Sequence of Dickkopf-related protein 1 (Homo sapiens) (O94907 whole entry, looked up): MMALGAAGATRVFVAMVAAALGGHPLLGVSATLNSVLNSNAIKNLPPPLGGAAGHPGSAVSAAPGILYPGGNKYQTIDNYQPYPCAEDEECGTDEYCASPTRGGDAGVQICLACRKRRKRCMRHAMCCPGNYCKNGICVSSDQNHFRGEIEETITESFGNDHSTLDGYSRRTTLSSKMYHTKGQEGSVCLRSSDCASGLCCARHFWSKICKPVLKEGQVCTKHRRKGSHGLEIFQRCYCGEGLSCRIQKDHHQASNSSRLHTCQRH

[10] = test system: Inhibin beta A chain (activin A); assay: small molecules binding activin A – biochemical, small-molecule microarray, 635 nm fluorescence scan, primary screen (AID 1107); conditions: INHBA, higher = more signal;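 also: mouse activin A protein probed at 4.33 µg/mL on printed slides; score merges bound-protein fluorescence near 667 nm with spot signal-to-noise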

Row | SMILES | composite z-score [1] | composite z-score [2] | composite z-score [3] | z-score [4] | composite z-score [5] | composite z-score [6] | composite z-score [7] | composite z-score [8] | composite z-score [9] | composite z-score [10]
1 | O=C1c2ccccc2[C@@]2(Cc3ccccc3N(Cc3ccccc3)C2=O)[C@H](c2ccc(CO)cc2)N1C1CCCCC1 | 1.3 | -0.367 | -0.292 | -0.322 (inactive) | 0.831 | 0.152 | 0.131 | 0.41 | 0.662 | 0.784
2 | COc1ccc(C(O)C2C=CC3C(=O)NC(=O)C3N2Nc2ccccn2)cc1OCc1ccccc1 (stereo not given) | 0.524 | 0.0679 | 0.668 | 1.04 (inactive) | -0.0457 | 0.13 | 0.208 | 0.187 | -0.236 | 0.557
3 | C=CCC(OC(C)=O)[C@@H]1[C@@H](N(Cc2ccc(-c3cccc(C(F)(F)F)c3)o2)C(=O)c2ccc(C)cc2)c2cc(OCCCO)ccc2N1C(=O)c1ccc(-c2ccccc2)cc1 (stereo not given in full) | 0.44 | -0.0544 | 0.0823 | -0.714 (inactive) | 0.0825 | -1 | -0.0697 | 0.473 | -0.0581 | 1.23
4 | CC=CC(O)C1C=CC2C(=O)N(c3ccccc3)C(=O)C2N1Nc1ccc(C(C)C)cc1 (stereo not given) | 0.534 | 0.75 | 0.973 | -0.235 (inactive) | 0.878 | 1.24 | 0.122 | 1.3 | 0.14 | 0.841
5 | CCOC(=O)C1=C[C@@H](C(C)C)N(S(=O)(=O)c2ccc(C)cc2)[C@H]1c1ccc(C(C)C)cc1 | 1.65 | -0.132 | -0.229 | 0.449 (inactive) | 1.04 | 1.3 | 0.848 | 1.35 | 0.57 | 0.375
6 | CCCCCN1CC=CC23O[C@@H]4/C=C\CCC(C)OC(=O)C4[C@H]2C(=O)N(CCCCCO)[C@@H]3C1=O (stereo not given in full) | 0.16 | -0.499 | -0.0779 | -0.228 (inactive) | -0.57 | -0.77 | 0.361 | -0.501 | -1.07 | -0.362
7 | COC(=O)c1ccc(C23CC2(C(NP(=O)(c2ccccc2)c2ccccc2)c2ccccc2)C3)cc1 (stereo not given) | 0.36 | 1.83 | 1.39 | -3.03 (inactive) | 0.831 | -0.0094 | 0.134 | 0.835 | -0.63 | 0.893
8 | CN1CCC(CCCO)=CC1c1ccc(CN2CCCC2)cc1 (stereo not given) | 0.988 | 0.331 | 0.756 | 0.873 (inactive) | 1.3 | 1.3 | 1.64 | 1.48 | 1.74 | 1.86
9 | COCC(=C=CC[C@@H](O)c1ccc(CO)o1)CCO | 0.772 | -0.239 | -0.181 | -2.32 (inactive) | 1.26 | 0.0348 | 0.614 | 0.574 | 0.618 | 0.839
10 | O=C(O)[C@H]1C[C@H]2C(=O)NCC(=O)N2[C@H]1c1ccc(O)cc1 | 0.237 | -0.248 | -0.346 | -0.821 (inactive) | 0.413 | 0.504 | -0.213 | 0.845 | 0.681 | 0.23
11 | COCCOC(=O)N1C(=O)[C@@]2(c3ccccc31)[C@H](C(=O)Nc1nc3ccccc3s1)[C@H]1C(=O)O[C@H](c3ccccc3)[C@H](c3ccccc3)N1[C@@H]2c1ccc(OCCO)cc1 | 1.11 | 0.186 | 0.54 | -0.128 (inactive) | 1.26 | 1.3 | 0.331 | 1.11 | 0.427 | 0.464
12 | CC(C)N1CC=CC23O[C@@H]4C=CCOC(=O)[C@@H]4[C@H]2C(=O)N(CCO)[C@@H]3C1=O (stereo not given in full) | 1.58 | -0.256 | 0.651 | -0.262 (inactive) | -1.61 | -0.897 | -0.859 | -0.447 | -1.61 | -0.223
13 | CC(C)NC(=O)[C@@H]1c2ccccc2C(=O)N(Cc2ccccc2Cl)[C@H]1c1ccc(CO)cc1 | 0.284 | 0.0098 | 0.448 | 0.62 (inactive) | -0.584 | 0.0016 | -0.903 | -0.398 | -0.645 | 0.365
14 | [N-]=[N+]=Nc1ccccc1[C@H]1OC(c2ccc(OCCCO)cc2)=N[C@@]1(CCS(=O)(=O)c1ccccc1)C(=O)O | 1.31 | 0.503 | 1.14 | -0.433 (inactive) | 0.104 | -0.359 | -0.18 | -0.116 | -0.601 | 1.25
15 | COC(=O)[C@@]1(Cc2ccc(OC)cc2)[C@H]2c3cc(C(=O)N4CCCC4)n(CCc4c[nH]c5cc(F)ccc45)c3C[C@H]2CN1C(=O)c1ccccc1 | 1.31 | 0.185 | 1.19 | -0.332 (inactive) | 0.875 | 1.09 | 0.0022 | 0.988 | -0.0303 | 0.831
